Experimental data: PubChem BioAssay (NCI)
“And” between values parts separate entries of the source, which are not always exact repeats. Identical values can stand only once. About 83,000 compounds went through this panel and 20% of them were active in at least one assay; those are over-represented in the sample as a whole.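 Single-concentration screen, 48 h exposure, 96-well plates. Endpoint: percent growth. Below 10 = active.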 The source made the active and inactive calls.

system: HL-60(TB) leukemia; assay: NCI-60 one-dose screen, 48 h (100 = growth as untreated, 0 = no growth, -100 = all killed); settings: 10 µM unless noted

Row | Compound | growth
1 | CCN(CC)CCCNc1ccc(Nc2ccc(OC)cc2)cc1 | -48.7% (active)
2 | Nc1ccccc1SC(CC(=O)c1ccccc1)c1ccc([N+](=O)[O-])cc1 (stereo unspecified) | 95.8% (inactive) and 74.9% (inactive)
3 | Cc1cc(C(=O)c2ccc(Cl)cc2)ccc1O | 147% (inactive)
4 | CNc1ccc(O)cc1 | 103% (inactive) and 93% (inactive)
5 | N=C(N)c1ccc(-c2ccc(-c3cc(Cl)cc(Cl)c3)o2)o1 | -64% (active)
6 | O=S(=O)(Nc1ccc(-c2nc(-c3cccc(OCCN4CCOCC4)c3)c(-c3ccnc(Br)c3)[nH]2)cc1)c1ccccc1 | -2.01% (active)
7 | Cc1nc2c(=O)[nH]c(=S)[nH]c2[nH]c1=O | 75.3% (inactive) and 96.3% (inactive)
8 | O=C(Cc1ccccc1)c1ccc(Cl)cc1 | 111% (inactive)
9 | Oc1c(Cl)cc(Cl)c2ccc(Cn3cc(-c4cc(F)cc(F)c4)nn3)nc12 | 2.85% (active)
10 | NC(=O)NO | 82.9% (inactive) and 72.8% (inactive)
11 | CCOC(=O)C(=O)C(C(=O)OCC)c1ccccc1 (stereo unspecified) | 95.6% (inactive)
12 | CCOC(=O)c1csc(N)n1 | 95.1% (inactive) and 98.1% (inactive)
13 | O=C1/C(=C/c2ccc(F)cc2)COc2ccc(O)c(O)c21 | -17% (active)
14 | CC(=O)Nc1cccc2c1CCCC2 | 89.5% (inactive) and 105% (inactive)
15 | O=C1c2cc(Cl)ccc2S(=O)(=O)c2c(NCCCNCCO)nc3ccccc3c21 | -27% (active)
16 | O=C(Nc1cccc(-n2cc(-c3ccncc3)c(-c3ccc(Cl)c(O)c3)n2)c1)Nc1ccc(Cl)c(Cl)c1 | -6.98% (active)
